# High-throughput results from PubChem BioAssay.
# ClpP mod: qHTS Assay for Activators of ClpP; actives 1.9% (n = 340,000); ATP-dependent Clp protease proteolytic subunit (Bacillus subtilis (strain 168)), P80244; Potency, µM (series often up to 57.5 µM), without a hit: at the highest dose activity change, negative = active; purified B. subtilis ClpP, FRET peptide cleavage, 20 min; active means well fitted falling curve with a large enough effect; inconclusive means small, poorly fitted or top-dose-only effect; inactive means no such curve, though single readings can be large or run the other way; further: the source files actives as falling curves though it sought activators and does not explain the sign; nearly all actives have a fitted effect of over 65% in size
# Target sequence (P80244 whole entry, looked up): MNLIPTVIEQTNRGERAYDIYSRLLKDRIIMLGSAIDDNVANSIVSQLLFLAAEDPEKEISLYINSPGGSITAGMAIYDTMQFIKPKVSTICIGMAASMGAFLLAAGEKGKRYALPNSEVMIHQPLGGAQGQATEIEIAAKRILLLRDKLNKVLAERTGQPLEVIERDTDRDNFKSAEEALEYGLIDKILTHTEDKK
#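 Purified B. subtilis ClpP, 10 microg/mL final in Tris/HCl pH8 with KCl, BSA, glycerol and Tween-20, cleaved an Abz/nitrotyrosine-quenched decapeptide. Fluorescence (ex 320, em 430) was read at 0 and 20 min at room temperature. Delta was normalized to 5.8 microM ADEP and DMSO/no-enzyme controls.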
# DT40 TDP1 no CPT: qHTS for Inhibitors of human tyrosyl-DNA phosphodiesterase 1 (TDP1): qHTS in cells in absence of CPT; DT40 Tdp1-/- hTDP1 cells, no CPT, ATP luminescence, 48 h; Potency, µM (top dose mostly 46.2 µM), inactives show at the top dose activity change, negative = growth inhibition, most hits filed as inhibitors; actives 15% (n = 420,000); further: on the % scale 0 is the no-effect control and ±100 the full control effect; nearly all actives have a fitted effect of over 55% in size
#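 Luminescent ATP content (CellTiter-Glo) served as the growth readout. Knockout chicken DT40 cells expressing human TDP1 were exposed to compounds without camptothecin for a minimum 48 hr at 37 °C.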
# TDP1 cell CPT: DT40-hTDP1 cell growth loss with CPT; chicken DT40 Tdp1-/-;hTDP1 cells + 20 nM CPT, ATP luminescence, 48 h; Potency, µM (doses to about 46.2 µM), for the others: top-dose activity change, negative = growth inhibition, hits mostly inhibitors; actives 12% (n = 420,000); further: on the % scale 0 is the no-effect control and ±100 the full control effect; nearly all actives have a fitted effect of over 55% in size
#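 Cell growth measured by CellTiter-Glo luminescence after a minimum 48 h, 37 C compound exposure with 20 nM CPT in Tdp1-knockout DT40 cells stably expressing hTDP1, seeded 400/well; qHTS titration format.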
# TDP1 block: blocks human tyrosyl-DNA phosphodiesterase 1; AID 485290; recombinant TDP1, AlphaScreen DNA substrate cleavage; actives 0.28% (n = 350,000); Q9NUW8; Potency, µM (series often up to 130 µM), inactives show at the top dose activity change, negative = inhibition, hits mostly inhibitors; further: on the % scale 0 is the no-effect control and ±100 the full control effect; nearly all actives have a fitted effect of over 40% in size
#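 Here, a 5' biotin and 3' phosphotyrosine-FITC DNA oligonucleotide reports Tdp1 activity: intact substrate bridges AlphaScreen beads, while cleavage leaves a 3' phosphate and drops signal. All incubations at room temperature.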
# The depositor's hits bear a star; ? = inconclusive; · = no result shown; ! = not confirmed by another sample; [ ] = another dose, or the depositor's remark. Compounds with a hit are over-represented: about 17% of the library has one in this group of screens. Unless noted, the call rests on the fitted dose curve; in most records, active means well fitted curve in the direction sought with a large enough effect; inconclusive means small, poorly fitted or top-dose-only effect, or another doubt; inactive means no such curve, though single readings can be large; an effect the other way counts as inactive or inconclusive. Potency means the concentration at half of the fitted maximal effect.
SMILES,ClpP mod,DT40 TDP1 no CPT,TDP1 cell CPT,TDP1 block
COC(=O)[C@H](Cc1ccccc1)NC(=O)CC[C@H]1O[C@@H](n2ccc(=O)[nH]c2=O)[C@H](O)[C@@H]1O,0%,16%,2%,·
O=C(NCc1ccccc1)c1cc(C2COCCN2C(=O)CCc2ccccc2)on1 (configuration not stated),1%,-16%,7%,·
COc1ccc2c(c1)[nH]c1c(=O)n(CCC3=CCCCC3)cnc12,-4%,23µM*,?,5%
COc1ccccc1P(=O)(c1ccccc1)c1ccc([N+](=O)[O-])cc1 (configuration not stated),·,?,14%,·
O=C(Nc1nnc(S(=O)(=O)N2CCCc3ccccc32)s1)c1cccc(Cl)c1,-2%,18µM*,?,4%
C[C@@H](C(=O)Nc1ccc2ccccc2c1)[C@H]1C[C@]1(C)[C@H](NS(=O)(=O)c1ccccc1)c1ccccc1,-6%,21µM*,?,4%
CCC(=O)N1CCCC(C(=O)Nc2nc3ccccc3[nH]2)CC1 (configuration not stated),1%,-4%,-5%,·
O=C(Nc1ccccc1N1CCOCC1)c1ccc(Br)o1,-3%,23µM*,21µM*,2%
CCc1ccc(NC(=O)CSc2nc3ccccc3c(=O)n2CCCN2CCC(C)CC2)cc1,-5%,23µM*,?,3%
Fc1ccc(-c2csc3ncnc(N4CCN(c5ccccc5)CC4)c23)cc1,·,?,?,-2%
COc1ncc2ncc(=O)n(C3CC3)c2n1,·,?,-18%,·
O=C(c1cc(COc2ccc(F)cc2Cl)on1)N1CCN(C2CCCC2)CC1,-6%,?,18µM*,4%
CCOC(=O)C1=CC[C@@H](c2ccc(F)cc2)N(S(=O)(=O)c2ccc(C)cc2)[C@H]1c1ccccc1,2%,23µM*,16µM*,·
C[C@]12CC[C@@H]3c4ccc(O)cc4CC[C@H]3[C@@H]1CC[C@@H]2O,-1%,23µM*,?,3%
Cc1c(CN2CCC(CO)(CC3CCCCO3)CC2)cnn1C (configuration not stated),·,-3%,12%,3%
C/C=C/c1ccc2c(c1)O[C@H](CN(C)CC1CCOCC1)[C@@H](C)CN([C@H](C)CO)S2(=O)=O,1%,18µM*,23µM*,·
Cc1ccc(NS(=O)(=O)c2cccc(C(=O)NC3CCN(Cc4ccccc4)CC3)c2)cc1,-2%,5.8µM*,4.1µM*,·
CCOc1ccc(C2/C(=C(\O)c3cccc(OC)c3)C(=O)C(=O)N2c2ccccn2)cc1OC (configuration not stated),·,-14%,-17%,-7%
CNS(=O)(=O)c1cccc(C(=O)OCC(=O)c2cc(C)n(-c3ccc4c(c3)OCO4)c2C)c1,-2%,-29%,-11%,8%
O=C(CN1C(=O)NC2(CCc3ccccc3C2)C1=O)Nc1ccc(F)cc1 (configuration not stated),-1%,?,-26%,0%
CC(=O)Nc1ccc(S(=O)(=O)N(Cc2ccccc2)C(C)C)cc1,1%,21µM*,16µM*,6%
COC(=O)C[C@@H]1C=C[C@H](NC(=O)Nc2cc(F)ccc2F)[C@@H](CO)O1,-5%,-12%,-9%,·
COCCn1cc(C(=O)NCCCN2CCC(C)CC2)c2c3ccccc3n(C)c2c1=O,32µM*,?,-4%,1%
Cc1cc(=O)oc2cc(OC(C)C(=O)O)c(Cl)cc12 (configuration not stated),28µM*,-8%,-22%,2%
COc1ccc(CNC(=O)c2cc(=O)c3cc(C)cc(C)c3o2)cc1,-1%,2%,-23%,·
SMILES,ClpP mod,DT40 TDP1 no CPT,TDP1 cell CPT,TDP1 block
CCCN(CCC)C(=O)c1c[nH]c2ccc(S(=O)(=O)N(C)c3ccc(Cl)cc3)cc2c1=O,?,?,?,0%
CCc1ccc(-c2cc(C)no2)cc1S(=O)(=O)N1CCN(c2cccc(C)c2C)CC1,-8%,?,23µM*,1%
CCOC(=O)N1CCC(N2Cc3cccc(C(=O)NCc4ccc(OC)cc4)c3C2=O)CC1,·,·,·,3%
CCN(CC)CCNC(=O)c1ccc(NC(=O)Cc2ccccc2F)cc1,·,-4%,18%,3%
Cc1cc(C)nc(S[C@@H]2C[C@@H](C(=O)N3CCCN(C)CC3)N(Cc3cc(F)ccc3F)C2)n1,·,-6%,-8%,·
CC1CS(=O)(=O)CCN1/N=C/c1ccc([N+](=O)[O-])o1 (configuration not stated),·,?,-9%[21.1 µM],·
CC(=O)c1ccc(OC(C)C)c(Cc2c(O)nc(N)[nH]c2=O)c1,13%,-19%,-27%,0%
OCCN(CCO)CC(O)COc1ccc(C23CC4CC(CC(C4)C2)C3)cc1 (configuration not stated),1%,7.3µM*,7.3µM*,0%
COc1ccc(OC)c2sc(N(CCCN(C)C)C(=O)CCS(=O)(=O)c3ccccc3)nc12,-3%,0.65µM*,1.5µM*,3%
COc1cccc(N2CC(NS(=O)(=O)c3ccc4ccccc4c3)CC2=O)c1 (configuration not stated),·,29µM*,-15%,·
O=C(NC1CCN(Cc2ccccc2)CC1)c1ccccc1,0%,-3%,-4%,·
Cc1sc(NC(=O)c2ccco2)c(C(Nc2ccccn2)c2ccccc2)c1C (configuration not stated),-6%,?,-15%,4%
COC(=O)CNC(=O)C1(C)C=CCN1C(=O)c1ccccc1 (configuration not stated),1%,1%,-7%,4%
COCC(C)NC(=O)c1ccccc1OC(C)=O (configuration not stated),25µM*,-18%,-3%,7%
COc1cccc(NC(=O)Cn2c(=O)n(-c3ccccc3)c(=O)c3c4c(sc32)CCCC4)c1,0%,?,?,7%
COC(=O)[C@@]12CCCCN1[C@H](c1ccc(-c3ccc(OC)cc3)cc1)[C@@H]1C(=O)N(C)C(=O)[C@@H]12,-7%,21µM*,21µM*,0%
COc1cccc(NC(=O)N(Cc2cn(C)c3ccccc23)C2CCCCC2)c1,?,7.3µM*,4.1µM*,7%
Nc1ncnc2c1ncn2[C@H]1CC[C@@H](CO)O1,1%,2.9µM*,1.6µM*,4%
CCCN1C(=O)C(O)(CC(=O)c2ccc3c(c2)OCCO3)c2ccccc21 (configuration not stated),-6%,?,?,1%
COC(=O)C1=C(C)N(c2ccc(F)cc2)/C(=C/c2ccc(O)cc2)C1=O,·,?,2%,5%
